Assay results taken from PubChem BioAssay (EPA / NIEHS).
Active and inactive are the calls of the source. The calls were made as follows: active = hit-call score of the fitted dose curve at least 0.9, where 1 is the maximum; inactive = score below 0.9.

read-out: Nuclear factor NF-kappa-B p105 subunit (Homo sapiens) (UniProt P19838); experiment: LTEA_HepaRG_NFKB1: Life Technologies and Expression Analysis (LTEA) Assay for Nuclear Factor Kappa B Subunit 1 (NFKB1) using HepaRG (AID 2283521); settings: mRNA level, 48 h; actives raise or lower the signal;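 as to outcome: TaqMan qRT-PCR transcript normalised to ACTB GAPDH and POLR2A housekeeping genes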
Procedure: LTEA_HepaRG is a cell based, multiplexed-readout assay that uses HepaRG, a human liver cell line, with measurements taken at 48 hours after chemical dosing on a 96-well plate.LTEA_HepaRG_NFKB1 is one of 102 assay component(s) measured in the LTEA HepaRG cell culture assay. It is a marker of Cell proliferation, survival, death.Data from the assay component LTEA_HepaRG_NFKB1 was analyzed into 1 endpoint. This assay endpoint, LTEA_HepaRG_NFKB1, was analyzed with bidirectional fitting relative to DMSO as the negative control and baseline of activity. Using a type of inducible reporter, measures of mRNA induction for gain or loss-of-signal activity can be used to understand regulation of transcription factor activity. To generalize the intended target to other relatable targets, this assay endpoint is annotated to the dna binding intended target family, where the subfamily is NF-kappa B.
A total of 1060 chemcials from the ToxCast library were tested in eight-point concentration-response experiments. Cell culture and cytotoxicity assays were conducted at Thermo Fisher Scientific's Custom Services facility (Madison, WI). A single lot of human HepaRG cells (Thermo Fisher Scientific, Frederick, MD) was used for the cell culture experiments. 96-well format collagen type I coated plates of human HepaRG cells were prepared using established methods. Briefly, cryopreserved HepaRG cells were thawed, plated at a density of approximately 100,000 cells/well in HepaRG Thaw, Plate, and General Purpose media (HPRG770, Thermo Fisher Scientific), and incubated for 48 hours. 0.5% DMSO was selected as vehicle control to balance the requisite need of DMSO in HepaRG cultures to maintain differentiation (for example, baseline metabolism, proportions of hepatocytes vs. cholangiocytes), while enabling further hepatic receptor pathway activation (for example, PXR and CAR) in response to chemical exposure. 48 hours after plating, the culture medium was replaced with HepaRG Serum-Free Incudtion Media. Cells were exposed to each test chemical in duplicate and maintained in CO2 incubators for another 48 hours. Chemical plates were thawed to room temperature and 200x concentrations of treatment groups were prepared. 8-point conentration-reponse curves were made with the highest exposure at 100 uM, followed by half-log dilutions, all in 0.5% DMSO. Each test plate contained variouse controls, induction positive controls (1mM phenobarbital), cytotoxicity positive controls ([…] aflatoxin B1), vehicle controls (0.5% DMSO), and total lysis controls (0.5% DMSO). Cell morphology images were taken using an Essen IncuCyte FLR automated microscope, with six 96-well plates imaged in about 24 minutes. Images were captured and exported and JPEG files. Spent culture media was transfered to black-well plates for the LDH assay, and remaining media was sorted at -80 C for later use. Cells were treated with RLT buffer and frozen until shipped for gene expression analysis. Total RNA was isolated from the cell suspension in 75 uL of Buffer RLT (Qiagen, Germantown, MD 20874) by Quintiles/Expression Analysis (Durham, NC) using a custom isolation procedure. Total RNA from each plate well was transferred to a preamplification plate. Fluidigm's 96.96 Dynamic ArrayTM (Fluidigm, Amsterdam, the Netherlands) technology was used for gene expression analyses by quantitative reverse transcription polymerase chain reaction (qRT-PCR, performed by Quintiles/Expression Analysis, Durham, NC)89. Standard TaqManTM Assays (Applied Biosystems/ThermoFisher Scientific, Foster City, CA) were used to assess the expression of 93 genes selected based on their selectivity and sensitivity to important hepatic receptors known to be modulated by environmental chemicals; importance in human hepatocyte functionality; and hepatotoxicity. […]

Chain of Nuclear factor NF-kappa-B p105 subunit (Homo sapiens) (P19838 whole entry, looked up): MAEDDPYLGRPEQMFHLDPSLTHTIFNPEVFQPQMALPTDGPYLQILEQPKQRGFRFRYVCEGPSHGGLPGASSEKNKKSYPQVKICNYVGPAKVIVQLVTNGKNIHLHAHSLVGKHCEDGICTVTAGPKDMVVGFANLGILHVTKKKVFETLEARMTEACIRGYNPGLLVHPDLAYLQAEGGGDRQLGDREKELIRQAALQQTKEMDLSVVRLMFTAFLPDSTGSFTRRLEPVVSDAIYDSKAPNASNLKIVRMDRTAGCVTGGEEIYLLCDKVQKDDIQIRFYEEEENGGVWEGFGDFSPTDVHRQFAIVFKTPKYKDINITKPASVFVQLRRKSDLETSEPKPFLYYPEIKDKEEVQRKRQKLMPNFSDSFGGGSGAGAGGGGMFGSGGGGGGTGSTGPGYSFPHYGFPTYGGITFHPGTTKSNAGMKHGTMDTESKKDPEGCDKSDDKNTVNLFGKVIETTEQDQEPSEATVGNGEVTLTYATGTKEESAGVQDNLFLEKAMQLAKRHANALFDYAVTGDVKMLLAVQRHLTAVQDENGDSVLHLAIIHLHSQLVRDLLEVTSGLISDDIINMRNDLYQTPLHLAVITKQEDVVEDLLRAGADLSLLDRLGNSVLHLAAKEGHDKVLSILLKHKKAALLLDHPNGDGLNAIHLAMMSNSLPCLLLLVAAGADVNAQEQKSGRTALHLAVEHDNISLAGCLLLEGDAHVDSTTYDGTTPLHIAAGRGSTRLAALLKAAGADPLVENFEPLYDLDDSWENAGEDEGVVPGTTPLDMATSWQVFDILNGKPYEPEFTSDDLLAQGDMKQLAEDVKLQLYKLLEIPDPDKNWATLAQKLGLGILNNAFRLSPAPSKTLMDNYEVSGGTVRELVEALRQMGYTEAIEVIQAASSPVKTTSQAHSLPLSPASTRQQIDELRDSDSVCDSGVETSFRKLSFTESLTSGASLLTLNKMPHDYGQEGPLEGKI

Compound | outcome | AC50
Cc1cc(CCN2CCN(c3nsc4ccccc34)CC2)cc2c1NC(=O)CC2(C)C | inactive | –
C[C@@H]1C[C@H]2[C@@H]3CCC4=CC(=O)C=C[C@]4(C)[C@@]3(F)[C@@H](O)C[C@]2(C)[C@@]1(O)C(=O)COP(=O)(O)O | inactive | –
COCC(C)OCC(C)O (stereo not given) | inactive | –
NC(=O)N(O)[C@@H]1C=C[C@H](Oc2cccc(Oc3ccc(F)cc3)c2)C1 | – | 74.4 µM (active)
CC1=C(/C=C/C(C)=C/C=C/C(C)=C/C(=O)O)C(C)(C)CCC1 | inactive | –
CC(=O)NC1(c2cccc(F)c2)CCN(CC[C@@]2(c3ccc(Cl)c(Cl)c3)CN(c3ccccc3)C(=O)CO2)CC1 | – | 61.6 µM (active)
CC[C@H](c1ccc(O)cc1)[C@@H](CC)c1ccc(O)cc1 | inactive | –
CCOC(=O)CC(O)(CC(=O)OCC)C(=O)OCC | inactive | –
CCCOc1sc(C(=O)N2CCC(c3cc(CN)ccc3F)CC2)c(C)c1Br | inactive | –
Oc1cc2ccccc2c2ccccc12 | inactive | –
CCC(=C(c1ccc(O)cc1)c1ccc(OCCN(C)C)cc1)c1ccccc1 | inactive | –
CC(C)(C)c1cccc(C(C)(C)C)c1O | inactive | –
COc1ccc([N+](=O)[O-])cc1N | inactive | –
CC(O)CO (stereo not given) | inactive | –
O=C(OCCOCCOC(=O)c1ccccc1)c1ccccc1 | inactive | –
OCCC(F)(F)C(F)(F)C(F)(F)C(F)(F)C(F)(F)C(F)(F)C(F)(F)C(F)(F)F | inactive | –
CCCCCCCCCCCCCCCS(=O)(=O)Oc1ccccc1 | inactive | –
c1ccc2c(c1)ccc1ccccc12 | inactive | –
c1ccc2c(c1)Cc1ccccc1-2 | inactive | –
COCC(C)O (stereo not given) | inactive | –

Compound | outcome | AC50
CN(C)C=O | inactive | –
CCCCCCCCCCCCN1CCCC1=O | inactive | –
CCc1ccc(CCOc2ccc(CC3SC(=O)NC3=O)cc2)nc1 (stereo not given) | inactive | –
CCCCCCCCCCCCc1ccccc1S(=O)(=O)O | inactive | –
CC#C[C@]1(O)CC[C@H]2[C@@H]3CCC4=CC(=O)CCC4=C3[C@@H](c3ccc(N(C)C)cc3)C[C@@]21C | – | 50 µM (active)
CCc1nn(C2CCCCC2)c2cc(C3(C#N)CCC(C(=O)O)CC3)ccc12 (stereo not given) | inactive | –
CC(=O)CC(C)(C)O | inactive | –
CCCCOCCO | inactive | –
C#C[C@]1(O)CC[C@H]2[C@@H]3CCC4=CC(=O)CC[C@@H]4[C@H]3CC[C@@]21C | inactive | –
CCCCC(CC)COC(=O)CCCCC(=O)OCC(CC)CCCC (stereo not given) | inactive | –
CN1CCN(c2ccccc2/C=C2\SCCN(c3ccc(Cl)c(Cl)c3)C2=O)CC1 | inactive | –
O=C(O)c1ccccc1C(c1ccc(O)cc1)c1ccc(O)cc1 | inactive | –
CC(C)(C)CC(C)(C)c1ccc(O)c(-n2nc3ccccc3n2)c1 | inactive | –
ClC1=C(Cl)C(Cl)(Cl)C(Cl)=C1Cl | inactive | –
Oc1cccc(O)c1 | inactive | –
N#C[C@@H]1CC(F)(F)CN1C(=O)CNC1CC2CCC(C1)N2c1ncccn1 (stereo not given in full) | – | 1.8 µM (active)
O=C(O)Cc1cc(I)c(Oc2cc(I)c(O)c(I)c2)c(I)c1 | – | 52.8 µM (active)
CCCCCCCCOC(=O)CCCCCCCCC(=O)OCCCCCCCC | inactive | –
O=c1c(-c2ccc(O)cc2)coc2cc(O)ccc12 | inactive | –
Cc1oc(-c2ccccc2)nc1CCOc1ccc(C[C@H](Nc2ccccc2C(=O)c2ccccc2)C(=O)O)cc1 | inactive | –
